# Compound activity as filed in PubChem BioAssay.
# TDP1 cell CPT – growth inhibition of DT40 Tdp1-/-;hTDP1 cells with camptothecin (screen for TDP1 inhibitors) | chicken DT40 Tdp1-/-;hTDP1 cells + 20 nM CPT, ATP luminescence, 48 h | Potency, µM (doses to about 46.2 µM), for inactives: at the top dose activity change, negative = growth inhibition, actives largely listed as inhibitors | AID 686979 | 420,000 compounds, 12% hits; further: potency means the concentration at half of the fitted maximal effect; nearly all actives have a fitted effect of over 55% in size
#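 Cell growth measured by CellTiter-Glo luminescence after a minimum 48 h, 37 C compound exposure with 20 nM CPT in Tdp1-knockout DT40 cells stably expressing hTDP1, seeded 400/well; qHTS titration format.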
# 12-LOX inh – blocks human arachidonate 12S-lipoxygenase. 580,000 compounds, 1.1% hits. AID 1671190. purified 12hLO, xylenol orange hydroperoxide absorbance. Potency, µM (series often up to 108 µM), without a hit: top-dose activity change, negative = inhibition, usual class: inhibitors; further: potency means the concentration at half of the fitted maximal effect
# Target sequence (P18054 whole entry, looked up): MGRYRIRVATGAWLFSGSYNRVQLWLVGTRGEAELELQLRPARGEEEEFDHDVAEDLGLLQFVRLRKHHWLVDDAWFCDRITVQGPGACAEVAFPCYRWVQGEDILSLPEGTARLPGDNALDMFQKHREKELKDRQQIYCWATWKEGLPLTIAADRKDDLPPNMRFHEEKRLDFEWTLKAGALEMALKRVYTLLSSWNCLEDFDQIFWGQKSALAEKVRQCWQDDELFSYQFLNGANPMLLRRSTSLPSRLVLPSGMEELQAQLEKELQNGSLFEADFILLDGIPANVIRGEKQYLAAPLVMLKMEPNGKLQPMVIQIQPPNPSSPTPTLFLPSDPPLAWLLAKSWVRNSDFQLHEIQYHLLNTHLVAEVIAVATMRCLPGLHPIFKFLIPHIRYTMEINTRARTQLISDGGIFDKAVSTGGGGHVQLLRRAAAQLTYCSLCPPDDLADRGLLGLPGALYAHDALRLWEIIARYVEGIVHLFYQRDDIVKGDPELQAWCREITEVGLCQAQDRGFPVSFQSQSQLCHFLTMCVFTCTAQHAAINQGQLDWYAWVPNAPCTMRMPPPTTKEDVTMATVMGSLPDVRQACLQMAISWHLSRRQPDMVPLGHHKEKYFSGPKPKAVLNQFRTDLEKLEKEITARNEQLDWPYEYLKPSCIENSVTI
#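 Purified human 12hLO (150 nM final) in 25 mM Hepes, 0.01% Triton X-100, pH 7.0 was preincubated 15 min at room temperature with compound. Then 40 uM arachidonic acid was added, 30 min. Hydroperoxide was read by Fe-XO absorbance ratio 573/405 nm.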
# IL1B secr inh – inflammasome signaling inhibition, IL-1 beta readout. THP-1 LPS/ATP IL-1B secretion, AlphaLISA, 16 h; active compounds read low. activity change, % at 57.5 µM. 360,000 compounds, 4.7% hits. AID 743279; in the data active means activity change below about -50%; inconclusive means mostly about -30% to -49%
#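 Secreted IL-1B measured by AlphaLISA bead assay after 16 h compound exposure of THP-1 cells; compounds (final up to 57.5 uM) added 1 h before LPS (250 ng/mL) and ATP (1.25 mM) stimulation; lower signal means less secretion.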
# HT1080 IDH1KD tx – kills HT-1080 cells with IDH1 knockdown; AID 686971; HT-1080 IDH1 knockdown viability, ATP luminescence, 48 h; Potency, µM (titrated, usually from 46.1 µM), without a hit: top-dose activity, negative = toxicity, usual class: cytotoxic; 360,000 compounds, 2% hits;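 further: potency means the concentration at half of the fitted maximal effect; 0% = DMSO wells and -100% = cell-free medium wells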
#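 % activity derives from luminescence (CellTiter-Glo), normalised to DMSO and no-cell wells. HT-1080-IDH1KD cells, 750/well, had 48 h compound exposure at 37 °C.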
# HT1080-NT tox – kills 2HG-producing HT-1080-NT fibrosarcoma cells | HT-1080-NT fibrosarcoma viability, CellTiter-Glo ATP luminescence, 48 h | AID 686970 | 360,000 compounds, 1.6% hits | Potency, µM (series often up to 46.1 µM), for the others: at the top dose activity, negative = less viability, usual class: cytotoxic;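 further: NT is the 2HG producing partner of a matched IDH1 knockdown line; potency means the concentration at half of the fitted maximal effect; 0% = DMSO-treated cells and -100% = media-only wells without cells; nearly all actives have a fitted effect of over 55% in size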
#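 A 48-hour cytotoxicity screen used HT-1080-NT cells plated 2 hours before compound delivery. ATP-based CellTiter-Glo luminescence measured viability, normalized to DMSO and no-cell controls.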
# TDP1 cell noCPT – qHTS for Inhibitors of human tyrosyl-DNA phosphodiesterase 1 (TDP1): qHTS in cells in absence of CPT; DT40 Tdp1-/- hTDP1 cells, no CPT, ATP luminescence, 48 h; Potency, µM (series often up to 46.2 µM), inactives show top-dose activity change, negative = growth inhibition, hits mostly inhibitors; 420,000 compounds, 15% hits; AID 686978, 2013; further: potency means the concentration at half of the fitted maximal effect; nearly all actives have a fitted effect of over 55% in size
#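 Growth kinetics read by CellTiter-Glo luminescence after ≥48 hr at 37 °C. Cells: DT40 Tdp1-/- stably carrying human TDP1, 400 per well, compound exposure in the absence of CPT (DMSO vehicle).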
# * marks the source's active call; other numbers are inactive results; ? = inconclusive; / = no result given; ! = not confirmed by another sample; [ ] = remark or other dose. This excerpt belongs to a sample that is enriched for hits. Unless noted, the call rests on the fitted dose curve; in most records, active means well fitted curve in the direction sought with a large enough effect; inconclusive means small, poorly fitted or top-dose-only effect, or another doubt; inactive means no such curve, though single readings can be large; an effect the other way counts as inactive or inconclusive. Unless noted, on the % scale 0 is the no-effect control and ±100 the full control effect.
SMILES,TDP1 cell CPT,12-LOX inh,IL1B secr inh,HT1080 IDH1KD tx,HT1080-NT tox,TDP1 cell noCPT
O=C(CCNC(=O)c1cccs1)Nc1cc(Cl)ccc1Cl,/,39.6%,/,/,/,/
O=S(=O)(Nc1nc2n(n1)C(c1ccc(F)cc1)C=C(c1ccc(Cl)cc1)N2)c1ccccc1 (stereo not given),-25.2%,12.2%,/,/,/,-18.2%
CC1CCN(C(=O)CCC(=O)N2CC(C)Oc3ccccc32)CC1 (stereo not given),-0.3%,26.3%,11.9,11.0%,-0.5%,-23.1%
O=C(N1CCCCC1)C1(S(=O)(=O)c2ccccc2)CC=CC1,20.6µM*,2.2%,15.5,17.8%,15.5%,8.2µM*
Cc1cccc(-n2nnc(C(=O)NC3CCCCC3)c2N)c1,/,-9.2%,/,/,/,/
Cc1nnc(N2CCCC(C(=O)Nc3cccc(C(F)(F)F)c3)C2)c2nn(-c3ccccc3)c(C)c12 (stereo not given),?,-7.2%,/,/,/,20.6µM*
Cn1cnnc1SCC(=O)N1CCC(Cc2ccccc2)CC1,?,10.2%,-0.9,-6.3%,-5.1%,18.4µM*
CCNC(=O)COC(=O)c1cc(-c2ccc(OC)cc2)nc2ccccc12,?,-12.3%,-6.3,-21.0%,2.5%,?
Cc1cc(C)c(Cc2c(C)nc3c(C(=O)NCc4ccco4)cnn3c2C)c(C)c1,7.31µM*,?,-1.4,-4.8%,-0.7%,8.2µM*
CC1CCc2noc(NC(=O)c3cc(=O)c4cc(Cl)ccc4o3)c2C1 (stereo not given),/,-16.4%,/,/,/,/
COC(=O)c1ccc(C)c(NC(=O)c2nn(C(C)C)c(=O)c3ccccc23)c1,/,5.8%,/,/,/,/
CCC(=O)N1CCc2cc(S(=O)(=O)CCC(=O)N3CCN(c4ccccc4Cl)CC3)ccc21,18.4µM*,-6.0%,/,/,/,?
O=C(c1ccc2c3c(cccc13)CC2)C1CCCN(Cc2ccncc2)C1 (stereo not given),13µM*,-14.9%,?,-6.1%,13µM*,9.2µM*
CN(C)c1ccc(-c2ccnc3c2CC(C)(C(=O)Nc2ccccc2)O3)cc1 (stereo not given),3.0%,0.2%,-0.2,17.3%,7.0%,-22.3%
COc1cccc(C(=O)Nc2cc(S(=O)(=O)N3CCCCC3)ccc2OC)c1,?,-1.3%,-21.0,-14.6%,-23.7%,?
CC(SC1=Nc2ccccc2C2CC=NN12)C(=O)NC1(C#N)CCCCC1 (stereo not given),11.6µM*,3.8%,-3.0,-3.7%,-7.0%,23.1µM*
Cc1cc(C(=O)O)ccc1NS(=O)(=O)c1ccc(S(=O)(=O)N2CCCCC2)cc1,/,34.7%,/,/,/,/
Cn1c(=O)c2c(nc(NCCc3ccccc3)n2Cc2ccc(Cl)c(Cl)c2)n(C)c1=O,?,-29.6%,/,/,/,6.51µM*
CN(C)S(=O)(=O)c1cccc(NC(=O)CCc2nc3sc4c(c3c(=O)[nH]2)CCCC4)c1,16.4µM*,248.9%,-12.4,-14.6%,-14.7%,?
O=S(=O)(NCCc1csc(-c2cccnc2)n1)c1ccc(F)cc1,3.3%,4.9%,15.6,12.7%,0.2%,-11.0%
Cn1c(=O)c2cc(NC(=O)NCCc3cccs3)ccc2n1Cc1ccccc1,?,-16.0%,-9.2,-26.2%,-20.1%,25.6%
Cc1ccc(NC(=O)CN(C)S(=O)(=O)c2ccc(C(=O)N3CCOCC3)s2)cc1F,/,-14.5%,/,/,/,/
O=C(COc1ccccc1)NCC1CCCO1 (stereo not given),0.5%,-1.5%,12.7,-0.5%,-6.3%,-1.6%
CC(=O)Nc1ccc(/C(C)=N/NC(=O)c2ccc(F)cc2)cc1,9.8%,28.6%,-15.1,-6.1%,0.4%,-20.6%
Cc1cc2c(-c3cccc(OC(C)C)c3)nc(-c3c(C)noc3C)cc2[nH]1,/,2.8%[176 µM],/,/,/,/
SMILES,TDP1 cell CPT,12-LOX inh,IL1B secr inh,HT1080 IDH1KD tx,HT1080-NT tox,TDP1 cell noCPT
CCN(CC)CCNS(=O)(=O)c1ccc(OC)c(Br)c1,4.4%,3.55µM*,0.1,12.3%,9.8%,-7.4%
COc1cccc(NC(=O)CN(C)C(=O)CCc2nc3sc4c(c3c(=O)[nH]2)CCCC4)c1,-5.0%,2.8%,2.8,-1.4%,-2.6%,-11.5%
COc1ccc(COc2ccc(C#N)cc2Cl)cc1F,/,-12.8%,/,/,/,/
Cc1ccc(-n2ncc(C(=O)NCCN3CCc4ccccc4C3)c2C2CCN(C(=O)OC(C)(C)C)CC2)cc1,20.6µM*,-16.3%,/,/,/,18.4µM*
COc1ccc(Cl)cc1NC(=O)NCC1CCN(C(=O)OC(C)(C)C)CC1,-7.2%,6.6%,-55.0*,-31.1%,-17.9%,-15.0%
O=C(c1coc2ccccc12)N1CCN(Cc2cnc[nH]2)CC(O)C1 (stereo not given),/,92.5%,/,/,/,/
COc1cccc(C(C)NC(=S)NCc2ccc(Cl)cc2)c1 (stereo not given),15.8%,-20.2%,15.0,3.7%,4.4%,-22.1%
Cc1ccc(NC(=O)COc2cccc3ccc(C)nc23)c(Br)c1,?,3.9%,0.5,-8.4%,-3.8%,23.1µM*
O=C(C1CCN(c2ncnc3c2nc2n3CCCCC2)CC1)N1CCN(c2ccccc2)CC1,?,-9.0%,/,/,/,20.6µM*
Cc1ccc(CSC2=NS(=O)(=O)c3ccccc32)cc1,8.91µM*,/,/,/,/,11.2µM*
COc1cccc(C(=O)Nc2cccc(OCC(=O)c3ccccc3)c2)c1,23.1µM*,-10.5%,-0.8,-20.2%,-0.5%,?
CC(C)CN1CCC(=O)N([C@H](COc2ccccc2)Cc2ccccc2)CC1,23.1µM*,-3.7%,-8.0,-1.4%,-1.3%,11.2µM*
CCOC(=O)c1c(CN(C)C)n(C)c2c(O)c(N=NC(N)=O)c3ccc(Br)cc3c12,?,?,48.7,?,-28.9%,14.6µM*
CCOC(=O)c1c(C)[nH]c(C)c1C(=O)COC(=O)c1cccc(S(=O)(=O)N(CC)CC)c1,?,0.0%,-11.6,-11.4%,-0.4%,29.1µM*
O=C(Cn1cnc([N+](=O)[O-])n1)N/N=C/c1cc(Cl)ccc1O,4.61µM*,?,169.1,?,?,7.31µM*
COc1cccc(CNC(=O)CNS(=O)(=O)c2ccc(Br)s2)c1,0.9%,-19.8%,-52.5*,-2.8%,2.4%,-3.3%
N#C/C(=N\Nc1ccc(S(=O)(=O)N2CCCCC2)cc1)C(N)=S,?,50.1µM*,-12.7,?,?,?
COc1cc(Nc2nc3ccccc3n3nnnc23)cc(OC)c1OC,8.2µM*,20.7%,-1.1,0.9%,14.3%,9.2µM*
CCOc1cccc2c1OC1(C)CC2NC(=O)N1c1cccc(C(=O)N2CCN(c3ccccn3)CC2)c1 (stereo not given),-22.8%,8.6%,-65.5*,-0.3%,1.0%,-19.6%
O=C(CN1CCC(C(=O)c2ccc(F)cc2)CC1)Nc1ccccc1Cl,-26.0%,-17.4%,-9.3,-12.1%,-0.7%,11.6µM*
COc1ccc(N2CCN(CC(=O)Nc3cccc(S(=O)(=O)N4CCOCC4)c3)CC2)cc1,?,?,15.8,-1.2%,-4.6%,9.2µM*
COC(=O)c1c(NC(=O)CCCC(=O)O)sc2c1CCC2,-5.7%,-10.6%,44.1,-9.5%,-4.3%,-3.5%
COc1cccc(CN(C)CC(=O)NC2CCCCCC2)c1OC,/,-27.8%,/,/,/,/
